# The supplement of paper PMC8728848
# About 410 targets per protein were measured; listed, in parts, are those with the strongest signals and a random draw of the rest.
# B1: PX9961M-bvu-482-23-482 (Bacteroides vulgatus) (protein)
# chain: WLDLAPSTQVDTETSINVLSDIEFTLNGIYSTMQSSDAYSGRLVYYGDVTGDDMQAVSSTKRTGNYYRFNFTKDNGPSSHWSYLYSIIQNCNLILMNVDKLSIDEDETEYKNDLKGQALAIRGMALFDLTRIFGYPYLKDNGASLGVPIVKELSTIDSKPARNTVAECYTEIISDLKNSTELLSGDFNKGKVNRWAAMTLLSRVYLYKGEYNEALTMAENAIKGAEKEGYALWTNEEYPTAWGNDASASNPGEILFEIVNLTTDSPGKESMGYLNSYNGYDDMCITCSFYQLLKKDPKDVRLKILSFDKKYYAYVNKYQPQQGENITDANIPLIRLSEAYLNAAEAAVQTGDNAKAVKYLNSIVQRANPENSVEGKTLTLENVLDERRKELVAEGHRMYDVIRNGMTVKRIDVKDSDINKTKHNTAYMEYDWNFHKILLPIPKKEMDANPNMKQNPGYVD
# Legend:
# Experiment in all cases: glycan array binding signal (z-score within array); higher = stronger binding
# Details in all cases: glycan notation: IUPAC condensed, linker removed
# [1] = target: Fuc(a1-2)Gal(b1-3)GlcNAc(b1-2)Man(a1-3)[Fuc(a1-2)Gal(b1-3)GlcNAc(b1-2)Man(a1-6)]Man(b1-4)GlcNAc(b1-4)GlcNAc
# In short: (§1)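 Glycan array data were curated from 3228 arrays in the Consortium for Functional Glycomics database and kept only where the protein sequence was available. Glycan names were converted to IUPAC-condensed notation, and columns mapping to the same glycan were averaged. The binding signal is a within-array Z-score, averaged across arrays of the same protein sequence at different concentrations or buffers and across linkers. Negative Z-scores can be read as non-binding.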
# [2] = target: Fuc(a1-2)Gal(b1-3)GlcNAc(b1-3)GalNAc
# In short: as §1
# [3] = target: Fuc(a1-2)Gal(b1-3)[Fuc(a1-4)]GlcNAc
# In short: as §1
# [4] = target: Fuc(a1-2)Gal(b1-3)[Fuc(a1-4)]GlcNAc(b1-3)[Gal(b1-4)GlcNAc(b1-6)]Gal(b1-4)Glc
# In short: as §1
# [5] = target: Fuc(a1-2)Gal(b1-4)GlcNAc(b1-2)[Fuc(a1-2)Gal(b1-4)GlcNAc(b1-4)]Man(a1-3)[Fuc(a1-2)Gal(b1-4)GlcNAc(b1-2)Man(a1-6)]Man(b1-4)GlcNAc(b1-4)GlcNAc
# In short: as §1
# [6] = target: Fuc(a1-2)Gal(b1-4)GlcNAc(b1-3)Gal(b1-4)GlcNAc
# In short: as §1
# [7] = target: Fuc(a1-2)Gal6S(b1-4)Glc6S
# In short: as §1
# [8] = target: Fuc(a1-2)[Gal(a1-3)]Gal(b1-3)GlcNAc
# In short: as §1
# [9] = target: Fuc(a1-2)[Gal(a1-3)]Gal(b1-4)GlcNAc
# In short: as §1
# [10] = target: Fuc(a1-2)[Gal(a1-3)]Gal(b1-4)GlcNAc(b1-2)Man(a1-3)[Fuc(a1-2)[Gal(a1-3)]Gal(b1-4)GlcNAc(b1-2)Man(a1-6)]Man(b1-4)GlcNAc(b1-4)GlcNAc
# In short: as §1
# [11] = target: Fuc(a1-2)[GalNAc(a1-4)]Gal(b1-4)GlcNAc
# In short: as §1
# [12] = target: Fuc(a1-3)[Gal(b1-4)]GlcNAc(b1-2)Man(a1-3)[Fuc(a1-3)[Gal(b1-4)]GlcNAc(b1-2)Man(a1-6)]Man(b1-4)GlcNAc(b1-4)[Fuc(a1-6)]GlcNAc
# In short: as §1
# [13] = target: Fuc(a1-3)[Gal3S(b1-4)]GlcNAc6S
# In short: as §1
# [14] = target: Gal(a1-3)[Gal(a1-4)]Gal(b1-4)GlcNAc
# In short: as §1
# [15] = target: Gal(a1-4)Gal(b1-3)GlcNAc(b1-2)Man(a1-3)[Gal(a1-4)Gal(b1-3)GlcNAc(b1-2)Man(a1-6)]Man(b1-4)GlcNAc(b1-4)GlcNAc
# In short: as §1
# [16] = target: Gal(b1-3)GlcNAc(b1-2)Man(a1-3)[GlcNAc(b1-4)][Gal(b1-3)GlcNAc(b1-2)Man(a1-6)]Man(b1-4)GlcNAc(b1-4)GlcNAc
# In short: as §1
# [17] = target: Gal(b1-4)GalNAc(b1-3)[Fuc(a1-2)]Gal(b1-4)GlcNAc
# In short: as §1
# [18] = target: Gal(b1-4)GlcNAc(a1-6)Gal(b1-4)GlcNAc
# In short: as §1
# [19] = target: Gal(b1-4)GlcNAc(b1-2)Man(a1-3)Man(b1-4)GlcNAc(b1-4)GlcNAc
# In short: as §1
# [20] = target: Gal(b1-4)GlcNAc(b1-2)Man(a1-3)[Gal(b1-4)GlcNAc(b1-2)Man(a1-6)][GlcNAc(b1-4)]Man(b1-4)GlcNAc(b1-4)[Fuc(a1-6)]GlcNAc
# In short: as §1
# [21] = target: Gal(b1-4)GlcNAc(b1-2)[Gal(b1-4)GlcNAc(b1-6)]Man(a1-6)[GlcNAc(b1-4)][Gal(b1-4)GlcNAc(b1-2)Man(a1-3)]Man(b1-4)GlcNAc(b1-4)GlcNAc
# In short: as §1
# [22] = target: Gal(b1-4)GlcNAc(b1-2)[Gal(b1-4)GlcNAc(b1-6)]Man(a1-6)[GlcNAc(b1-4)][Gal(b1-4)GlcNAc(b1-2)[Gal(b1-4)GlcNAc(b1-4)]Man(a1-3)]Man(b1-4)GlcNAc(b1-4)[Fuc(a1-6)]GlcNAc
# In short: as §1
# [23] = target: Gal(b1-4)GlcNAc(b1-3)Gal(b1-3)GalNAc
# In short: as §1
# [24] = target: Gal(b1-4)GlcNAc(b1-3)Gal(b1-4)GlcNAc(b1-3)Gal(b1-4)GlcNAc
# In short: as §1
# [25] = target: Gal(b1-4)GlcNAc(b1-3)Gal(b1-4)GlcNAc(b1-3)Gal(b1-4)GlcNAc(b1-2)Man(a1-3)[Gal(b1-4)GlcNAc(b1-3)Gal(b1-4)GlcNAc(b1-3)Gal(b1-4)GlcNAc(b1-2)Man(a1-6)]Man(b1-4)GlcNAc(b1-4)GlcNAc
# In short: as §1
# [26] = target: Gal(b1-4)GlcNAc(b1-3)Gal(b1-4)GlcNAc(b1-3)Gal(b1-4)GlcNAc(b1-3)Gal(b1-4)GlcNAc(b1-2)Man(a1-3)[Gal(b1-4)GlcNAc(b1-3)Gal(b1-4)GlcNAc(b1-3)Gal(b1-4)GlcNAc(b1-3)Gal(b1-4)GlcNAc(b1-2)Man(a1-6)]Man(b1-4)GlcNAc(b1-4)[Fuc(a1-6)]GlcNAc
# In short: as §1
# [27] = target: Gal(b1-4)GlcNAc(b1-3)Gal(b1-4)[Fuc(a1-3)]GlcNAc(b1-3)Gal(b1-4)[Fuc(a1-3)]GlcNAc
# In short: as §1
# Gal6S(b1-4)Glc6S = target: Gal6S(b1-4)Glc6S
# In short: as §1
# Gal6S(b1-4)GlcNAc6S = target: Gal6S(b1-4)GlcNAc6S
# In short: as §1
# GalNAc(b1-4)GlcNAc6S = target: GalNAc(b1-4)GlcNAc6S
# In short: as §1
binder,measurement,setting,value
B1,glycan array binding signal (z-score),[1],0.321
same,glycan array binding signal (z-score),[2],-1.09
same,glycan array binding signal (z-score),[3],-0.893
same,glycan array binding signal (z-score),[4],0.057
same,glycan array binding signal (z-score),[5],1.74
same,glycan array binding signal (z-score),[6],-1.33
same,glycan array binding signal (z-score),[7],0.138
same,glycan array binding signal (z-score),[8],-0.45
same,glycan array binding signal (z-score),[9],-0.597
same,glycan array binding signal (z-score),[10],1.68
same,glycan array binding signal (z-score),[11],-0.779
same,glycan array binding signal (z-score),[12],1.97
same,glycan array binding signal (z-score),[13],-0.788
same,glycan array binding signal (z-score),[14],4.04
same,glycan array binding signal (z-score),[15],1.92
same,glycan array binding signal (z-score),[16],-0.064
same,glycan array binding signal (z-score),[17],-0.62
same,glycan array binding signal (z-score),[18],1.66
same,glycan array binding signal (z-score),[19],0.327
same,glycan array binding signal (z-score),[20],0.416
same,glycan array binding signal (z-score),[21],-0.402
same,glycan array binding signal (z-score),[22],-0.596
same,glycan array binding signal (z-score),[23],-1.18
same,glycan array binding signal (z-score),[24],-0.219
same,glycan array binding signal (z-score),[25],1.88
same,glycan array binding signal (z-score),[26],0.966
same,glycan array binding signal (z-score),[27],-0.719
same,glycan array binding signal (z-score),Gal6S(b1-4)Glc6S,-0.529
same,glycan array binding signal (z-score),Gal6S(b1-4)GlcNAc6S,-0.084
same,glycan array binding signal (z-score),GalNAc(b1-4)GlcNAc6S,-0.209
